Experiment in all cases: log2 ratio of Biotin-Ahx-Ub-VS probe labelling (fragment/DMSO); higher = less target engagement (more negative = stronger competition), active = hit call of the paper (q ≤ 0.05, log2 ratio ≤ -1)
Common to all, as to details: compound concentration: 200 uM; treatment time: 3 h

One experiment has as its target T1, USP42 (UniProt Q9H9J4).
T1 sequence (whole entry): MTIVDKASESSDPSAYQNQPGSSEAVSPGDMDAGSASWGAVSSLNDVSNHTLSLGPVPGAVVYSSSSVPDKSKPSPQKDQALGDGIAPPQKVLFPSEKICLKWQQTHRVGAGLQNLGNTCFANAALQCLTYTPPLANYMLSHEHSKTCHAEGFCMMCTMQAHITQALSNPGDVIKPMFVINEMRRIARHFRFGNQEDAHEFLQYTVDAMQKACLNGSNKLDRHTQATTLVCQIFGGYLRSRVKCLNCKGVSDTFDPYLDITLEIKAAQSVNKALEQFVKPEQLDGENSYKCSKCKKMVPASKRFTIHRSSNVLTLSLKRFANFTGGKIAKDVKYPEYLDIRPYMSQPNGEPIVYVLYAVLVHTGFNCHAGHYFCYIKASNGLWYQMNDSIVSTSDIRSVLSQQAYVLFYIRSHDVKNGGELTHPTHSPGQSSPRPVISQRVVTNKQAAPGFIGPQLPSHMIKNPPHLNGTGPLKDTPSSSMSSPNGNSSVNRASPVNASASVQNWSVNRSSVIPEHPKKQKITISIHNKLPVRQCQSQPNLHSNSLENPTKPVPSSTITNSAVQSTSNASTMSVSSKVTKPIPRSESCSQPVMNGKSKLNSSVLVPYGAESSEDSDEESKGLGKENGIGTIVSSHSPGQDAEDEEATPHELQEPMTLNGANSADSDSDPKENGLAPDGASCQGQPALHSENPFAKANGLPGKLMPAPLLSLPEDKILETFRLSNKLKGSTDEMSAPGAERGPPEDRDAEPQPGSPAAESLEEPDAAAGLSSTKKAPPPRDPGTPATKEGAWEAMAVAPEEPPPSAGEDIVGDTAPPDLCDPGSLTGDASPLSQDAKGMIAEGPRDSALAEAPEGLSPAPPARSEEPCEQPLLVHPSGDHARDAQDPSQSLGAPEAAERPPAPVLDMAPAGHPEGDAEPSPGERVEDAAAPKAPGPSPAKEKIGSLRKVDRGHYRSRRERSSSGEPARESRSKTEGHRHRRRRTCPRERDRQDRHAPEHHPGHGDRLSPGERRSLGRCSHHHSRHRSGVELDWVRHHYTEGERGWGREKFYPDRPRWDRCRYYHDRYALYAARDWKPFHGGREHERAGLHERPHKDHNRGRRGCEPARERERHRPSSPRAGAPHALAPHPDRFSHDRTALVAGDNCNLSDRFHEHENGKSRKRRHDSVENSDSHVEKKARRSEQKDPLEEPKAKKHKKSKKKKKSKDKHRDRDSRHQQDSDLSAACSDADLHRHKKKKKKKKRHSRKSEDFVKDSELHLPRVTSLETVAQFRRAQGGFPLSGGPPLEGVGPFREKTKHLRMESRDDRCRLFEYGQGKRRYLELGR
In short, it runs like this:
(§1)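 Lysate from HEK293T cells, 495 µg per sample in Tris/CHAPS/IGEPAL buffer with protease inhibitors, was treated for 3 h in triplicate with fragment at 200 µM or vehicle. Biotin-Ahx-Ub-VS was next added at 0.5 µM final for 1 h. The labelled DUBs were enriched with NeutrAvidin, digested with LysC and trypsin, and run by diaPASEF LC-MS/MS, with values given as average log2 fragment/vehicle ratios by unpaired t-test on global-median-normalised Spectronaut quantities of proteins with ≥2 unique peptides.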

The target in a further experiment is USP46 (UniProt P62068). Summed up:
as §1

Another experiment addresses T2, USP47 (UniProt Q96K76).
T2 sequence (whole entry): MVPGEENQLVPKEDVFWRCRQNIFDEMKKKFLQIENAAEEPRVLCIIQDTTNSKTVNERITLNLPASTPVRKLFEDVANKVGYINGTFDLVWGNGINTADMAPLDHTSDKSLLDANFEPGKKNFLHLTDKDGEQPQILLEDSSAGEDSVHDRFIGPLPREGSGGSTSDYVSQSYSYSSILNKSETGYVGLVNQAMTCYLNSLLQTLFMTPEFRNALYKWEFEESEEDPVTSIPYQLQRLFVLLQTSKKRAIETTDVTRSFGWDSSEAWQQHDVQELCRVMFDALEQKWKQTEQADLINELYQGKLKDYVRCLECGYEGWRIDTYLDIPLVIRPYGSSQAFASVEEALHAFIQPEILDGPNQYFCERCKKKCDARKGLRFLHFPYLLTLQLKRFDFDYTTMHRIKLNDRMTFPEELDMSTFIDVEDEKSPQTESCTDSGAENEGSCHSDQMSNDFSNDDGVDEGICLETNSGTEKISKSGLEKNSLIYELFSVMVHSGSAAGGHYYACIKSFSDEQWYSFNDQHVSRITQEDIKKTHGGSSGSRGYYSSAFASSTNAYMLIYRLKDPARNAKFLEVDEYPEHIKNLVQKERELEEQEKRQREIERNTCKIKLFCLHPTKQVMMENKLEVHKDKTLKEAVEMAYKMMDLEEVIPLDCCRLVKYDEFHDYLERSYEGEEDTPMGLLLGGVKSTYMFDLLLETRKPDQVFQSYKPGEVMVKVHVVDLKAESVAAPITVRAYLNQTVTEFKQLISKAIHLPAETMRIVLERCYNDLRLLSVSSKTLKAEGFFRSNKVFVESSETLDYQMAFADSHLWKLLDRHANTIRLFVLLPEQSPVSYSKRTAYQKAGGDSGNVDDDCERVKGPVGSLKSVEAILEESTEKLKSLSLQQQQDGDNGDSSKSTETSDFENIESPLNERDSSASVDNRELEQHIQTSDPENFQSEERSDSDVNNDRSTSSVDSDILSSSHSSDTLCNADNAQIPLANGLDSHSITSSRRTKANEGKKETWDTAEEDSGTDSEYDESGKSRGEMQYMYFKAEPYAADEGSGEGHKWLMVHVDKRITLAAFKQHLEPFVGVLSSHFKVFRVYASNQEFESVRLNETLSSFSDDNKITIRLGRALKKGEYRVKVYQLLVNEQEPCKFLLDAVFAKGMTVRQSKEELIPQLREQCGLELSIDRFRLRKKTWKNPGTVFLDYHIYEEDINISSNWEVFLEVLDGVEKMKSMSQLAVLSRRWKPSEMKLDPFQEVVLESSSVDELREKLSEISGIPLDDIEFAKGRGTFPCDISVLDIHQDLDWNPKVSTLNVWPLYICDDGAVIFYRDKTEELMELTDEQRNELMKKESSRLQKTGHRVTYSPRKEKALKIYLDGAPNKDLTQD
In short, it runs like this:
as §1

The target in the next experiment is T3, USP48 (UniProt Q86UV5).
T3 sequence (whole entry): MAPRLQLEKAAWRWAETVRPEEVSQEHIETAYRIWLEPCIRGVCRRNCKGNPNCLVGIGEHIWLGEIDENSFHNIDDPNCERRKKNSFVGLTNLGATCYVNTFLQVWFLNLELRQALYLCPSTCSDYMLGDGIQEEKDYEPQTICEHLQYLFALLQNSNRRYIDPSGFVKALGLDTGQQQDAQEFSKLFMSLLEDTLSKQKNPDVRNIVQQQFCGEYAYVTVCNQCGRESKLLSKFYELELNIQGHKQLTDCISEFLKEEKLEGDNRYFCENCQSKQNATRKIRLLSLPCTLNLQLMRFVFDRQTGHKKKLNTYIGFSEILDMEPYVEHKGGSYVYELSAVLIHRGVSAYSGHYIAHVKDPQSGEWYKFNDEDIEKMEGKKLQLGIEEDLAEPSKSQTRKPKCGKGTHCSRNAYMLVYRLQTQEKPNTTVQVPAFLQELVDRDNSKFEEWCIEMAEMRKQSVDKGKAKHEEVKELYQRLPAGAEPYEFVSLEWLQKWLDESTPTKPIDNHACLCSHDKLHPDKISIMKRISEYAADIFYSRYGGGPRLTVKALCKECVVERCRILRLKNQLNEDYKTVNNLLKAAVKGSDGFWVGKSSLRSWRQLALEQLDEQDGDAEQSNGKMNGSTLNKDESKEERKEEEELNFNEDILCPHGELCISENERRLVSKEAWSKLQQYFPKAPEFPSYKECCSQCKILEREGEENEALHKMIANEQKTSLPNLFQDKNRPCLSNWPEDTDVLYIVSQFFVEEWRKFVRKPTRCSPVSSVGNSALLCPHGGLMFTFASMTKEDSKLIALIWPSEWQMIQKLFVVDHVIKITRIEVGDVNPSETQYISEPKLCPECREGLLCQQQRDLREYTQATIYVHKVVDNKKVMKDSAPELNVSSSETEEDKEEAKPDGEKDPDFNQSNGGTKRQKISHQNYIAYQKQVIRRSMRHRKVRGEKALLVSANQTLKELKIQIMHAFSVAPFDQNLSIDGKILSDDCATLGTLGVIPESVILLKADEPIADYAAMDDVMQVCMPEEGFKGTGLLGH
In short, it runs like this: as §1

The target in another experiment is T4, USP5 (UniProt P45974).
T4 sequence (whole entry): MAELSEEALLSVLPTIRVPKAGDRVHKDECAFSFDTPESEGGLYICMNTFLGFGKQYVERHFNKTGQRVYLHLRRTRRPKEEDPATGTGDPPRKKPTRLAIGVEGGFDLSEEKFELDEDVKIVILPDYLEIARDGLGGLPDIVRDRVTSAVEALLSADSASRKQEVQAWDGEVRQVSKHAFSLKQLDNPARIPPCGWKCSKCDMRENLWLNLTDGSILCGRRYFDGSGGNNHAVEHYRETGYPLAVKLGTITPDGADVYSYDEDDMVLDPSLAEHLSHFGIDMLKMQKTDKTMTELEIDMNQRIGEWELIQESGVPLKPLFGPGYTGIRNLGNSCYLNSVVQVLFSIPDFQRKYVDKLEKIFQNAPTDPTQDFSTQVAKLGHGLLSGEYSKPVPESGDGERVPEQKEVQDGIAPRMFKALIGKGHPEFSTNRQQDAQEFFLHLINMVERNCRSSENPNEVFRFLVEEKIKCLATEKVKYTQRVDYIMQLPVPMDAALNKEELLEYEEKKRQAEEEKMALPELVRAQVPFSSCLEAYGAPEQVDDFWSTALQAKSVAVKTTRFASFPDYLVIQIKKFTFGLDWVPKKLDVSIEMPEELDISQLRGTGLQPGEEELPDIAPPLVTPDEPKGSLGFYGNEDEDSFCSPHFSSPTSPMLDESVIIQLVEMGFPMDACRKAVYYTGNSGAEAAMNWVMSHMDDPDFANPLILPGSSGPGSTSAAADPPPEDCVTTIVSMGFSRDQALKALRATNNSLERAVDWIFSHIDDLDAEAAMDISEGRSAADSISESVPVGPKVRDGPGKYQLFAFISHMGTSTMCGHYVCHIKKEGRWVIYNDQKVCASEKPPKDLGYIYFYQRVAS
Summed up:
as §1

In another experiment the target is USP54 (UniProt Q70EL1). Summed up: as §1
USP54, sequence (Q70EL1 whole entry): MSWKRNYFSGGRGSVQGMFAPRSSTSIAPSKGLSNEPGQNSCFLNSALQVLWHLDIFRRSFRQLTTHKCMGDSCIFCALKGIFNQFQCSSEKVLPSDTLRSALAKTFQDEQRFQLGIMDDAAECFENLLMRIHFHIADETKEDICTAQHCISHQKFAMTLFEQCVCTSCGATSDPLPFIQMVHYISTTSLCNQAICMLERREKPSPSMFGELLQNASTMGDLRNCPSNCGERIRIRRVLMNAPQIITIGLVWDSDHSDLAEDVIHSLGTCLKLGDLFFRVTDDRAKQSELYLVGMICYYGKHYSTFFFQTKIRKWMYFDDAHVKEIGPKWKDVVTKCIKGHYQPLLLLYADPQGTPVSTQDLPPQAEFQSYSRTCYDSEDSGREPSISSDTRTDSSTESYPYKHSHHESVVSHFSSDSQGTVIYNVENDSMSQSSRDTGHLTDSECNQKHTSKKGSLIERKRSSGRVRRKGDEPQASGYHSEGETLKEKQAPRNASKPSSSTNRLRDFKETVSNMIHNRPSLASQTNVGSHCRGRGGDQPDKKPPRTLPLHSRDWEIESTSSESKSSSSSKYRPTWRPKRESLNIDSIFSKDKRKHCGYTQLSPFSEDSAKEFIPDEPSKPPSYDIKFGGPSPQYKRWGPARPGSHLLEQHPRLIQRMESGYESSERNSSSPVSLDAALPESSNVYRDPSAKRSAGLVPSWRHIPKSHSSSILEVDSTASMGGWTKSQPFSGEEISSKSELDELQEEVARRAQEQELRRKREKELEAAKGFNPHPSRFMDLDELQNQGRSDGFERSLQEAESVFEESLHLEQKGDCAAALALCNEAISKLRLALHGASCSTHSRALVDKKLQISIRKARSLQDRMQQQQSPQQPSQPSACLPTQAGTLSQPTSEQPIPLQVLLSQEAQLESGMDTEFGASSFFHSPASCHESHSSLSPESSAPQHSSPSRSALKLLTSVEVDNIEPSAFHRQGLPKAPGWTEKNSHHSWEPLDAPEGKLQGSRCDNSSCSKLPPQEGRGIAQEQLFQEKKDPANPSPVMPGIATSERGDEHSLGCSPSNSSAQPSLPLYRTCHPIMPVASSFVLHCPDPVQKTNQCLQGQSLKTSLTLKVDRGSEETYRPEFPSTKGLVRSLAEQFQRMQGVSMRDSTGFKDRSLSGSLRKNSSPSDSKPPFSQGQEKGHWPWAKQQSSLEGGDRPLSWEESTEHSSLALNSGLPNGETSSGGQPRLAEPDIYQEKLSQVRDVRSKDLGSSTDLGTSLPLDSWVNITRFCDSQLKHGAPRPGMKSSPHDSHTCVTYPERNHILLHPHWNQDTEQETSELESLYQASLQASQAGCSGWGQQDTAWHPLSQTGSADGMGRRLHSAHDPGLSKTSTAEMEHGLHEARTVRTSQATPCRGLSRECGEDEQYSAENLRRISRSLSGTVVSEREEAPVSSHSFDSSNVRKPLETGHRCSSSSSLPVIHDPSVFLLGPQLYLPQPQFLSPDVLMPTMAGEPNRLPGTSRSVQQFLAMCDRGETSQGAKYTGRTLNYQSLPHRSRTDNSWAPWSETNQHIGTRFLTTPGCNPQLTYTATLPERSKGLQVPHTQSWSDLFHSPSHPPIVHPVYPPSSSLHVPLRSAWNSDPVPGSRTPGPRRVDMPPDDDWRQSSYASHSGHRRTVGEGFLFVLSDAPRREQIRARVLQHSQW
In the next experiment the target is USP7 (UniProt Q93009). Summed up: as §1
USP7, sequence (Q93009 whole entry, looked up): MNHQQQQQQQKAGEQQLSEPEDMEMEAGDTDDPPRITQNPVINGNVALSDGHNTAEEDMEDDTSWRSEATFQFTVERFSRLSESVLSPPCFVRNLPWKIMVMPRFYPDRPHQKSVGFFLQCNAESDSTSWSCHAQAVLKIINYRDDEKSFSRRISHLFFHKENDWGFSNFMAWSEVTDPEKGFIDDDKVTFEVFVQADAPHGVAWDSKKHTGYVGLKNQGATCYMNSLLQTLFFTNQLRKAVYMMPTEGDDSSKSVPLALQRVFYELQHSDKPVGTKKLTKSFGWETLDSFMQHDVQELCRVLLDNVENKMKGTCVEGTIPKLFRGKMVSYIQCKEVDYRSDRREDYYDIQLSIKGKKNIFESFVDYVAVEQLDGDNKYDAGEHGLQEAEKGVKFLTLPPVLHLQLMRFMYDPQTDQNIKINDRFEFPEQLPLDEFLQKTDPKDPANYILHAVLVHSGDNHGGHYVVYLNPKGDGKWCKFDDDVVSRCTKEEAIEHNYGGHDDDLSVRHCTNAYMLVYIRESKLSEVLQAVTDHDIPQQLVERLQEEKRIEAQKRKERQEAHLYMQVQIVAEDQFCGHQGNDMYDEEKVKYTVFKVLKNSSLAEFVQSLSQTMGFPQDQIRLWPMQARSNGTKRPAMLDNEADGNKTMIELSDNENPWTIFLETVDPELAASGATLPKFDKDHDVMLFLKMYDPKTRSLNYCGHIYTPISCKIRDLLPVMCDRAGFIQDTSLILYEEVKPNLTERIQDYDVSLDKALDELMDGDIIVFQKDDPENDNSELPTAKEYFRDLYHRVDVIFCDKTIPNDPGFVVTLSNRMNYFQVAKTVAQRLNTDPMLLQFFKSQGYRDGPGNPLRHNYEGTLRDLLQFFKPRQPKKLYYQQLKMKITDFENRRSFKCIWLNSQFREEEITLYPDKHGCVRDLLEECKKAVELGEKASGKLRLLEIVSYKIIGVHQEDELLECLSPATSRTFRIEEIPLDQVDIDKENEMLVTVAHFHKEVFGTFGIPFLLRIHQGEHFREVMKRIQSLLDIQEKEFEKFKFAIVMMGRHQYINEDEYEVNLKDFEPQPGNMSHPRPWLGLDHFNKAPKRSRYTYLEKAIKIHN
A further experiment addresses T5, USP8 (UniProt P40818).
T5 sequence (whole entry): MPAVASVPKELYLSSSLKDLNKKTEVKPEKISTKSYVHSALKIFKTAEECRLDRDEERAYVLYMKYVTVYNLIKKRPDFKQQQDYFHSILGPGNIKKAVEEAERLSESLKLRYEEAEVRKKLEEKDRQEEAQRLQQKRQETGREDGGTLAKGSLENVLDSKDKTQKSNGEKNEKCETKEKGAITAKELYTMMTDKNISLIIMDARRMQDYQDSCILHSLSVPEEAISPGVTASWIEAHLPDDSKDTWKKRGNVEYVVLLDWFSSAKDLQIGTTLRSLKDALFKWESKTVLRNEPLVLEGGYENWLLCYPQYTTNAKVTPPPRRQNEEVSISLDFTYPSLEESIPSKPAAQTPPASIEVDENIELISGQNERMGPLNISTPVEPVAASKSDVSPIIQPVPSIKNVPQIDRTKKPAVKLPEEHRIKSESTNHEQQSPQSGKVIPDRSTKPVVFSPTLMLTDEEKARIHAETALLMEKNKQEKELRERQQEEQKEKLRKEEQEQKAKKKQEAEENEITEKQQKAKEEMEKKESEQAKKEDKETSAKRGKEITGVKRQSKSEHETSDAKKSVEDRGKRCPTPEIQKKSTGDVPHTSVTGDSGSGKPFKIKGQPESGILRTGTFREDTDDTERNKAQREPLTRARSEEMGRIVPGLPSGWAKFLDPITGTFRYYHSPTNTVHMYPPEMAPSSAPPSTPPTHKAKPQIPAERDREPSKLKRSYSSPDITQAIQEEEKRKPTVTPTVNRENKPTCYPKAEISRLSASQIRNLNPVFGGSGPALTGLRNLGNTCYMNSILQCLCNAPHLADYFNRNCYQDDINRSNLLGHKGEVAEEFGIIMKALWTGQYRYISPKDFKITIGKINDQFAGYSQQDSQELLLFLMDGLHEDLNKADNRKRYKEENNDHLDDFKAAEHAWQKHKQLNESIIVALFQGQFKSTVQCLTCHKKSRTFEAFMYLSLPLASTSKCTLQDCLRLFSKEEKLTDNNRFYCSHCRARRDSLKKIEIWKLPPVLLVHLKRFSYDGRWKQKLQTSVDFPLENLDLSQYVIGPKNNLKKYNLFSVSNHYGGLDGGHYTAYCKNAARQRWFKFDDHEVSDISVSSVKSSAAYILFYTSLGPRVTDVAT
In short, it runs like this:
as §1

Another experiment has as its target USP9X (UniProt Q93008). In short, it runs like this: as §1
The target of a further experiment is UniProt O00487. Summed up: as §1
UniProt O00487, sequence (O00487 whole entry): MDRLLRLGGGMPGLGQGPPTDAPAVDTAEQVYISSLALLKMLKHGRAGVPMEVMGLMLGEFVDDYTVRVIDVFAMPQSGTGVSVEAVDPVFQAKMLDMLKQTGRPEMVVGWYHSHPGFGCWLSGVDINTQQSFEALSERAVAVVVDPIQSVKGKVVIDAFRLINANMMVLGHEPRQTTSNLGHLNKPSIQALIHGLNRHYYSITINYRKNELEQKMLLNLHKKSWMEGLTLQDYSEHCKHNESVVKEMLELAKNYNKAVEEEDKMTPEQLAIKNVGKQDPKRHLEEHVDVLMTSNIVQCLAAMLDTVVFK

A number with no mark means an inactive call.

USP46, sequence (P62068 whole entry): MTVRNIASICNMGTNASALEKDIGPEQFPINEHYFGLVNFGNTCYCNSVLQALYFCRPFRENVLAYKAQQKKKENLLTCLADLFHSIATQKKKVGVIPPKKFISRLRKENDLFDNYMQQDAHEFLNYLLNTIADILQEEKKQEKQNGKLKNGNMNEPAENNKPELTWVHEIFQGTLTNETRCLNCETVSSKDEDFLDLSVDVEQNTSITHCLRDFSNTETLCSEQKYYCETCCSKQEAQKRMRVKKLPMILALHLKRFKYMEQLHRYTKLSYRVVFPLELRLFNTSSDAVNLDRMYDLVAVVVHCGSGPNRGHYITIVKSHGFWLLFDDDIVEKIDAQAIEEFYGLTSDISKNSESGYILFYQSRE

Turning to `CC(C)n1nccc1NC(=O)CCl`, the “log2 ratio of Biotin-Ahx-Ub-VS probe labelling” value (shortened to “log2 ratio”) in the experiment with USP42 is -0.0446; in the experiment with USP46, 0.0362; in the experiment with USP47, -0.313; with USP48, -0.375; with USP5, 0.00439; with USP54, 0.614. The “log2 ratio” value with USP7 was -0.278; in the experiment with USP8, -0.493; with USP9X, -0.225; with UniProt O00487 it was -0.188.
In the case of `CN(C)C(=O)c1ccc(NC(=O)CCl)cc1`, the “log2 ratio” value was -0.0444 with USP42; -0.0105 with USP46; -0.38 with USP47; -0.84 with USP48; 0.14 in the experiment with USP5; -0.408 in the experiment with USP54. The “log2 ratio” value with USP7 was -0.0714; with USP8, -0.446; in the experiment with USP9X, -0.0881; with UniProt O00487, -0.0189.
For the molecule `COc1cccc(CN(C)C(=O)CCl)c1`, the “log2 ratio” value with USP42 was -0.309; with USP46, -0.0667; in the experiment with USP47, -0.35; in the experiment with USP48, -0.935; with USP5 it was 0.462; with USP54, 0.00406. The “log2 ratio” value is -1.43 (active) with USP7, 0.148 with USP8, 0.0455 in the experiment with USP9X and 0.0127 in the experiment with UniProt O00487.

The record behind these values is the supplement of paper PMC11732987, “Enantioselective OTUD7B fragment discovery through chemoproteomics screening and high-throughput optimisation” (Communications Chemistry, 2025).
